Among the data in PubChem BioAssay (EPA / NIEHS) are outcome and AC50 values, retold here.

SMILES strings stand for the structures. Active and inactive are the calls of the source. The calls were made as follows: active = hit-call score of the fitted dose curve at least 0.9, where 1 is the maximum; inactive = score below 0.9.

Read-out in test [1]: Human Leukocyte Antigen - DR isotype (HLADR), HLA-DRA (gene 3122)
Kind of test: BSK_BE3C_HLADR: BioMAP Diversity Plus: BE3C Assay for Human Leukocyte Antigen - DR isotype (HLADR) Biomarker Activity (AID 2283032). The settings on record: primary human bronchial epithelial cells; actives raise or lower the signal. The method in brief: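 Human primary bronchial epithelial cells in the BE3C system were exposed to chemicals for 24 h, after which HLA-DR levels were quantified by ELISA. Activity was fitted bidirectionally, gain or loss of signal, against DMSO as negative control and baseline.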

Read-out in test [2]: Vascular cell adhesion molecule 1 (VCAM1), VCAM1 (gene 7412)
Kind of test: BSK_4H_VCAM1: BioMAP Diversity Plus: 4H Assay for Vascular cell adhesion molecule 1 (VCAM1) Biomarker Activity (AID 2283033).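 Also: cell-surface VCAM-1 protein measured by ELISA.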 The settings on record: primary human endothelial cells (HUVEC); actives raise or lower the signal. The method in brief:
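Primary human umbilical vein endothelial cells were exposed to chemicals for 24 h, after which VCAM-1 was quantified by ELISA. Responses were fitted bidirectionally against DMSO as negative control and activity baseline.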

Read-out in test [3]: Interferon-gamma inducible Protein 10 (IP10), CXCL10 (gene 3627)
Kind of test: BSK_BE3C_IP10: BioMAP Diversity Plus: BE3C Assay for Interferon-gamma inducible Protein 10 (IP10) Biomarker Activity (AID 2283034). The note with it: primary human bronchial epithelial cells; actives raise or lower the signal. The essentials: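 Human primary bronchial epithelial cells were exposed to chemicals for 24 hours, after which IP-10 levels were measured by ELISA. Data were fitted bidirectionally against DMSO, which served as the negative control and activity baseline.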

Read-out in test [4]: Monokine induced gamma interferon (MIG), CXCL9 (gene 4283)
Kind of test: BSK_BE3C_MIG: BioMAP Diversity Plus: BE3C Assay for Monokine induced gamma interferon (MIG) Biomarker Activity (AID 2283035).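 Also: MIG protein measured by ELISA in BE3C cultures after 24 h of dosing.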 The note with it: primary human bronchial epithelial cells; actives raise or lower the signal. The method in brief:
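ELISA read-out of MIG in human lung bronchial epithelial primary cultures, 24 h post-dosing. Bidirectional curve fit vs DMSO baseline.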

Read-out in test [5]: Plasminogen activator inhibitor-1 (PAI1), SERPINE1 (gene 5054)
Kind of test: BSK_BE3C_PAI1: BioMAP Diversity Plus: BE3C Assay for Plasminogen activator inhibitor-1 (PAI1) Biomarker Activity (AID 2283037). The settings on record: primary human bronchial epithelial cells; actives raise or lower the signal. The method in brief:
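Human primary bronchial epithelial cells were exposed to chemical for 24 h, then PAI-1 was quantified by ELISA. Activity was fitted bidirectionally relative to the DMSO negative control baseline.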

Read-out in test [6]: urokinase plasminogen activator (uPA), PLAU (gene 5328)
The test is described as follows: BSK_BE3C_uPA: BioMAP Diversity Plus: BE3C Assay for urokinase plasminogen activator (uPA) Biomarker Activity (AID 2283038).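 Also: uPA protein level quantified by ELISA in cell cultures; uPA read one day after compound addition.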 The note with it: primary human bronchial epithelial cells; actives raise or lower the signal. The method in brief: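 Bronchial epithelial cells (human, primary); chemical 24 h; uPA by ELISA; bidirectional fit vs DMSO. SRB (0.1%, after 10% TCA fixation, 560 nm) in parallel cultures for cytotoxicity.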

Read-out in test [7]: Urokinase-type plasminogen activator receptor (uPAR), PLAUR (gene 5329)
Kind of test: BSK_BE3C_uPAR: BioMAP Diversity Plus: BE3C Assay for Urokinase-type plasminogen activator receptor (uPAR) Biomarker Activity (AID 2283039).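 Also: cells exposed to compound for one day before measurement.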 The note with it: primary human bronchial epithelial cells; actives raise or lower the signal. The essentials: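 Primary human bronchial epithelial cells were dosed with chemical and harvested 24 h later; uPAR was quantified by ELISA. Activity was fitted bidirectionally against DMSO as negative control and baseline.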

Read-out in test [8]: Interleukin-6 (IL6), IL6 (gene 3569)
Kind of test: BSK_CASM3C_IL6: BioMAP Diversity Plus: CASM3C Assay for Interleukin-6 (IL6) Biomarker Activity for (AID 2283040). The note with it: primary human coronary artery smooth muscle cells; actives raise or lower the signal.

Read-out in test [9]: Tissue plasminogen activator (tPA), PLAT (gene 5327)
The test is described as follows: BSK_BE3C_tPA: BioMAP Diversity Plus: BE3C Assay for Tissue plasminogen activator (tPA) Biomarker Activity (AID 2283041).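 Also: tPA level quantified by ELISA one day after compound addition.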 The note with it: primary human bronchial epithelial cells; actives raise or lower the signal. The method in brief: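 Human primary bronchial epithelial cells were dosed with chemical and tPA biomarker levels measured by ELISA 24 hours later. Activity was fitted bidirectionally against DMSO as negative control and baseline.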

Read-out in test [10]: Interleukin-8 (IL8), CXCL8 (gene 3576)
The test is described as follows: BSK_CASM3C_IL8: BioMAP Diversity Plus: CASM3C Assay for Interleukin-8 (IL8) Biomarker Activity (AID 2283042).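 Also: IL-8 protein level quantified by ELISA.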 The note with it: primary human coronary artery smooth muscle cells; actives raise or lower the signal.

Read-out in test [11]: Human Leukocyte Antigen - DR isotype (HLADR), HLA-DRA (gene 3122)
The test is described as follows: BSK_CASM3C_HLADR: BioMAP Diversity Plus: CASM3C Assay for Human Leukocyte Antigen - DR isotype (HLADR) Biomarker Activity (AID 2283043).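 Also: cell-surface HLA-DR protein level quantified by ELISA.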 The note with it: primary human coronary artery smooth muscle cells; actives raise or lower the signal.

Read-out in test [12]: Macrophage colony-stimulating factor (MCSF), CSF1 (gene 1435)
Kind of test: BSK_CASM3C_MCSF: BioMAP Diversity Plus: CASM3C Assay for Macrophage colony-stimulating factor (MCSF) Biomarker Activity (AID 2283044).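 Also: M-CSF protein amount quantified by ELISA after 24 h exposure.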 The settings on record: primary human coronary artery smooth muscle cells; actives raise or lower the signal.

Read-out in test [13]: Low-density lipoprotein receptor (LDLR), LDLR (gene 3949)
Kind of test: BSK_CASM3C_LDLR: BioMAP Diversity Plus: CASM3C Assay for Low-density lipoprotein receptor (LDLR) Biomarker Activity (AID 2283045).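 Also: LDLR protein level on the cell surface quantified by ELISA.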 The note with it: primary human coronary artery smooth muscle cells; actives raise or lower the signal.

Read-out in test [14]: Monocyte Chemoattractant Protein-1 (MCP1), CCL2 (gene 6347)
The test is described as follows: BSK_CASM3C_MCP1: BioMAP Diversity Plus: CASM3C Assay for Monocyte Chemoattractant Protein-1 (MCP1) Biomarker Activity (AID 2283046).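 Also: MCP-1 level quantified by ELISA 24 h after dosing.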 The settings on record: primary human coronary artery smooth muscle cells; actives raise or lower the signal.

A short description of test [15]: BSK_CASM3C_Proliferation: Cell Proliferation Assessment in the BioMAP Diversity Plus: CASM3C Assay (AID 2283047).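 Also: sulforhodamine B total protein stain as relative cell number at 560 nm; sub-confluent cells exposed 48 h before staining; fitted both ways against DMSO so gain or loss of cell number.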 The note with it: primary human coronary artery smooth muscle cells.
Read-out in test [16]: Monokine induced gamma interferon (MIG), CXCL9 (gene 4283)
Kind of test: BSK_CASM3C_MIG: BioMAP Diversity Plus: CASM3C Assay for Monokine induced gamma interferon (MIG) Biomarker Activity (AID 2283048). The note with it: primary human coronary artery smooth muscle cells; actives raise or lower the signal.

Read-out in test [17]: serum amyloid A (SAA), SAA1 (gene 6288)
Kind of test: BSK_CASM3C_SAA: BioMAP Diversity Plus: CASM3C Assay for serum amyloid A (SAA) Biomarker Activity (AID 2283049).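 Also: SAA protein level quantified by ELISA.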 The settings on record: primary human coronary artery smooth muscle cells; actives raise or lower the signal.

The nature of test [18]: BSK_CASM3C_SRB: Viability Assessment in the BioMAP Diversity Plus: CASM3C Assay (AID 2283050).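 Also: total protein by SRB staining as cytotoxicity measure in parallel cultures.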 The settings on record: primary human coronary artery smooth muscle cells.
Read-out in test [19]: Thrombomodulin, THBD (gene 7056)
Kind of test: BSK_CASM3C_Thrombomodulin: BioMAP Diversity Plus: CASM3C Assay for Thrombomodulin Biomarker Activity (AID 2283051).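 Also: thrombomodulin protein level measured by ELISA 24 h after dosing.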 The settings on record: primary human coronary artery smooth muscle cells; actives raise or lower the signal.

Read-out in test [20]: Transforming growth factor beta 1 (TGFb1), TGFB1 (gene 7040)
The test is described as follows: BSK_BE3C_TGFb1: BioMAP Diversity Plus: BE3C Assay for Transforming growth factor beta 1 (TGFb1) Biomarker Activity (AID 2283036). The note with it: primary human bronchial epithelial cells; actives raise or lower the signal. The method in brief:
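Human primary bronchial epithelial cells (BE3C system) were dosed with chemical and TGF-b1 levels measured by ELISA at 24 h. Activity was fitted bidirectionally relative to DMSO negative control as baseline.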

For the compound `COc1ccc(C)cc1N`, the result in [1], in test [2], in test [3], in test [4], in [5] and in test [6] was inactive. The result in test [7], in [8], in [9], in test [10], in test [11] and in test [12] was inactive. In addition, the outcome in test [13], in [14], in test [15], in test [16], in test [17] and in [18] was inactive. Further, the result in [19] was inactive.
`CCCc1cc(=O)[nH]c(=S)[nH]1`: the result in test [1], in test [2], in test [3], in test [4], in test [5] and in [6] was inactive. The outcome in [7], in [8], in test [9], in [10], in test [11] and in [12] was inactive. The result in test [13], in [14], in test [15], in test [16], in test [17] and in test [18] was inactive. In addition, the result in [19] was inactive.
The term AC50 denotes the midpoint of the concentration-response curve, whichever way the signal moves. Consider `NC(=O)Cn1c(=O)cc(CCN2CCN(c3nccc4sccc34)CC2)c2ccc(F)cc21`, for which the result in [1], in test [3], in [4], in test [20], in [5] and in [6] was inactive. For the same compound, the result in [7], in [8], in test [9], in test [10], in test [11] and in test [12] was inactive. Further, the result in test [14], in [15], in test [16], in test [17], in [18] and in test [19] was inactive. In test [13], the concentration at half-maximal activity (AC50) is 27.5 µM (active).
As to `CCCCCCCC=O`, the outcome in test [1], in test [3], in test [4], in test [20], in test [5] and in test [6] was inactive. For the same compound, the result in [7], in test [8], in test [9], in test [10], in test [11] and in test [12] was inactive. The outcome in [13], in test [14], in [15], in [16], in test [17] and in [18] was inactive. Further, the outcome in test [19] was inactive.
With `Cc1ccc(C)c(O)c1C`, the result in [1], in [2], in [3], in test [4], in [5] and in [6] was inactive. The outcome in test [7], in test [8], in test [9], in test [10], in [11] and in test [12] was inactive. Besides, the outcome in test [13], in [14], in [15], in [16], in test [17] and in test [18] was inactive. For the same compound, the result in [19] was inactive.
On to `CC(=O)OCCOCCOCCOC(C)=O`, for which the outcome in test [1], in test [2], in test [3], in test [4], in test [5] and in test [6] was inactive. Also, the outcome in [7], in [8], in test [9], in test [10], in test [11] and in [12] was inactive. Besides, the outcome in test [13], in test [14], in test [15], in test [16], in test [17] and in [18] was inactive. Also, in [19], the outcome was inactive.
In the case of `COc1cc(S(=O)(=O)O)c(C)cc1N=Nc1c(O)ccc2cc(S(=O)(=O)O)ccc12`, the outcome in test [1], in test [2], in [3], in [4], in [5] and in [6] was inactive. Also, the outcome in test [7], in test [8], in test [9], in test [10], in test [11] and in [12] was inactive. The outcome in test [13], in test [14], in test [15], in test [16], in [17] and in test [18] was inactive. Besides, in [19], the result was inactive.
